In PubChem BioAssay AID651642 (Sanford-Burnham Center for Chemical Genomics, 2012):
Values without a mark were called inactive. Calls of active or inactive are those of the source.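 The calls were made as follows: active = average half-effect concentration of 10 µM or less in every one of the four cell panels; inactive = the rest.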

The molecules below were run on HL-1 (assay: protection of cardiomyocytes from stress damage, SAR follow-up, cell-based, panel, H9c2 and HL-1, H2O2, 2-deoxyglucose, ATP luminescence (AID 651642;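 also: plate controls were H2O2 plus DMSO for no effect and cells kept without H2O2 for full effect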)). Details: H9c2/HL-1 cardiomyocyte H2O2 oxidative damage, mean of runs; activity: with H2O2, at 0.154 µM; outcome: with H2O2.
`COc1cc(-c2cc(C(=O)NCC(=O)Nc3ccc(C(C)=O)cc3)c3cc(C)ccc3n2)cc(OC)c1OC` was tested, and the activity was 4.62% (active).
For `COc1cc(-c2cc(C(=O)NCC(=O)Nc3cccc(C(C)=O)c3)c3ccccc3n2)cc(OC)c1OC`, the activity was -2.38% (active).
Molecule `COc1cc(-c2cc(C(=O)Nc3cccc(C(C)=O)c3)c3cc(Br)ccc3n2)cc(OC)c1OC` has an activity of 1.55%.
Molecule `COc1cc(-c2cc(C(=O)NCC(=O)Nc3ccc(C(C)=O)cc3)c3ccccc3n2)cc(OC)c1OC` has an activity of 0.684%.
With `CCOC(=O)c1cccc(NC(=O)c2cc(-c3cc(OC)c(OC)c(OC)c3)nc3ccc(Cl)cc23)c1` the activity was -1.55%.
Molecule `COc1cccc(CNC(=O)CNC(=O)c2cc(-c3cc(OC)c(OC)c(OC)c3)nc3ccccc23)c1` has an activity of -2.04%.
`COc1cc(-c2cc(C(=O)NCC(=O)Nc3cccc(C(C)=O)c3)c3cc(Br)ccc3n2)cc(OC)c1OC` was tested, and the activity was -0.566% (active).
For `COc1ccc2c(c1OC)C(=O)N1c3ccccc3C(=O)N(Cc3c(Cl)cccc3Cl)C21` (configuration not stated), the activity was 2.81%.
With `COc1cc(-c2cc(C(=O)Nc3cccc(C(C)=O)c3)c3cc(C)ccc3n2)cc(OC)c1OC` the activity was 2.4% (active).
With `COc1ccc2c(c1OC)C(=O)N1c3ccccc3C(=O)N(Cc3ccccc3Br)C21` (configuration not stated) the activity was -0.68%.
In the case of `CCOC(=O)c1cccc(NC(=O)c2cc(-c3cc(OC)c(OC)c(OC)c3)nc3c(Cl)cccc23)c1`, the activity is reported as 5.38%.
For `COc1ccc(NC(=O)CNC(=O)c2cc(-c3cc(OC)c(OC)c(OC)c3)nc3ccccc23)cc1`, the activity was 3.9% (active).
`COc1cc(-c2cc(C(=O)NCC(=O)Nc3cccc(C(C)=O)c3)c3cccc(Cl)c3n2)cc(OC)c1OC` gave an activity of 8.31%.
`COc1cc(-c2cc(C(=O)Nc3cccc(C(=O)N4CCOCC4)c3)c3ccccc3n2)cc(OC)c1OC` showed an activity of -0.415%.
For `CCOC(=O)c1cccc(NC(=O)CNC(=O)c2cc(-c3cc(OC)c(OC)c(OC)c3)nc3ccc(F)cc23)c1`, the activity was 2.27% (active).
Work on `COc1ccc2c(c1OC)C(=O)N1c3ccccc3C(=O)N(Cc3cccc(Cl)c3Cl)C21` (configuration not stated) yielded an activity of 4.4%.
For `COc1cc(-c2cc(C(=O)Nc3cccc(C(=O)NCc4ccccc4)c3)c3ccccc3n2)cc(OC)c1OC`, the activity was 1.48% (active).
For `CCOC(=O)c1ccc(NC(=O)c2cc(-c3cc(OC)c(OC)c(OC)c3)nc3ccccc23)cc1`, the activity was 0.646%.
`COc1cc(-c2cc(C(=O)Nc3cccc(C(=O)Nc4ccccc4)c3)c3ccccc3n2)cc(OC)c1OC` showed an activity of -3.29%.
`COc1ccc2c(c1OC)C(=O)N1c3ccccc3C(=O)N(Cc3ccccc3Cl)C21` (configuration not stated) was tested, and the activity was 2.73%.
In the case of `COc1ccc2c(c1OC)C(=O)N1c3ccccc3C(=O)N(Cc3ccc(C)cc3C)C21` (configuration not stated), the activity is reported as -0.945%.
For `COc1ccccc1CN1C(=O)c2ccccc2N2C(=O)c3c(ccc(OC)c3OC)C12` (configuration not stated), the activity was 1.25%.
For `COc1ccc2nc(-c3cc(OC)c(OC)c(OC)c3)cc(C(=O)NCC(=O)Nc3ccc(C(C)=O)cc3)c2c1`, the activity was -1.7% (active).
In the case of `COC(=O)CNC(=O)c1cccc(NC(=O)c2cc(-c3cc(OC)c(OC)c(OC)c3)nc3ccccc23)c1`, the activity is reported as -1.7% (active).
For `CCOC(=O)c1cccc(NC(=O)CNC(=O)c2cc(-c3cc(OC)c(OC)c(OC)c3)nc3ccc(OC)cc23)c1`, the activity was -3.33% (active).
`CCOC(=O)c1cccc(NC(=O)CNC(=O)c2cc(-c3cc(OC)c(OC)c(OC)c3)nc3ccc(Br)cc23)c1` was tested, and the activity was -0.604% (active).
With `COc1ccc2c(c1OC)C(=O)N1c3ccccc3C(=O)N(Cc3cccc(F)c3)C21` (configuration not stated) the activity was 0.0397%.
Molecule `COc1cc(-c2cc(C(=O)Nc3cccc(C(C)=O)c3)c3cccc(Cl)c3n2)cc(OC)c1OC` has an activity of -3.22%.
For `CCOC(=O)c1ccccc1NC(=O)c1cc(-c2cc(OC)c(OC)c(OC)c2)nc2ccccc12`, the activity was -1.41%.
With `CCOC(=O)c1cccc(NC(=O)CNC(=O)c2cc(-c3cc(OC)c(OC)c(OC)c3)nc3ccc(C)cc23)c1` the activity was -1.48% (active).
`COc1ccc2c(c1OC)C(=O)N1c3ccccc3C(=O)N(Cc3ccccc3)C21` (configuration not stated) was tested, and the activity was -5.45%.
With `CCNC(=O)c1cccc(NC(=O)c2cc(-c3cc(OC)c(OC)c(OC)c3)nc3ccccc23)c1` the activity was -0.0361% (active).
